Experimental findings from ChEMBL document CHEMBL1961873, “Compounds: GSK PKIS; Assays: Nanosyn kinase panel” (2012) are described below.

For experiment [1], the target named is Sphingosine kinase 1 (Homo sapiens) (UniProt Q9NYA1). To be noted: at 1 µM.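 Also: mean SPHK1 inhibition value reported from the GSK PKIS kinase panel screen.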
Experiment [2] addresses T1, Sphingosine kinase 2 (Homo sapiens) (UniProt Q9NRA0).
T1 sequence (whole entry): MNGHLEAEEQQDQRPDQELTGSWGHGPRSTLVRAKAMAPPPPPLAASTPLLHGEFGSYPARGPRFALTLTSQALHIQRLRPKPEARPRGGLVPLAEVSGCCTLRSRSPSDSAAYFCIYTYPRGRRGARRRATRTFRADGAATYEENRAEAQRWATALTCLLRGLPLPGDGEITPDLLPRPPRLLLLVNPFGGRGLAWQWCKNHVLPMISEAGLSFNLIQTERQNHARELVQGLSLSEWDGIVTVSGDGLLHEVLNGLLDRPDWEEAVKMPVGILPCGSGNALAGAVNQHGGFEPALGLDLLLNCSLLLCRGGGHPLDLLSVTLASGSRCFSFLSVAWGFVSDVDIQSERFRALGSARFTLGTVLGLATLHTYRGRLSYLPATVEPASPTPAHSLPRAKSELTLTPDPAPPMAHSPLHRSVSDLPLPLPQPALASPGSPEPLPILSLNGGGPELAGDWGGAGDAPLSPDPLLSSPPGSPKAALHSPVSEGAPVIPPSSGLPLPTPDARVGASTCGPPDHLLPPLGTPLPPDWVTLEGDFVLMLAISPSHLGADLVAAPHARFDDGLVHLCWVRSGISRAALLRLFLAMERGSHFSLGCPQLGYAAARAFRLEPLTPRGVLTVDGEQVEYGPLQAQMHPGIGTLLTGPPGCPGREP
To be noted: at 0.1 µM.

Experiment [3] concerns the target T1, Sphingosine kinase 2 (Homo sapiens). The note with it: at 1 µM.
Experiment [4] concerns the target Casein kinase II subunit alpha (Homo sapiens) (UniProt P68400). To be noted: at 0.1 µM.
Experiment [5] shares this target. To be noted: at 1 µM.
Experiment [6] addresses T2, Inhibitor of nuclear factor kappa-B kinase subunit alpha (Homo sapiens) (UniProt O15111).
T2 sequence (whole entry): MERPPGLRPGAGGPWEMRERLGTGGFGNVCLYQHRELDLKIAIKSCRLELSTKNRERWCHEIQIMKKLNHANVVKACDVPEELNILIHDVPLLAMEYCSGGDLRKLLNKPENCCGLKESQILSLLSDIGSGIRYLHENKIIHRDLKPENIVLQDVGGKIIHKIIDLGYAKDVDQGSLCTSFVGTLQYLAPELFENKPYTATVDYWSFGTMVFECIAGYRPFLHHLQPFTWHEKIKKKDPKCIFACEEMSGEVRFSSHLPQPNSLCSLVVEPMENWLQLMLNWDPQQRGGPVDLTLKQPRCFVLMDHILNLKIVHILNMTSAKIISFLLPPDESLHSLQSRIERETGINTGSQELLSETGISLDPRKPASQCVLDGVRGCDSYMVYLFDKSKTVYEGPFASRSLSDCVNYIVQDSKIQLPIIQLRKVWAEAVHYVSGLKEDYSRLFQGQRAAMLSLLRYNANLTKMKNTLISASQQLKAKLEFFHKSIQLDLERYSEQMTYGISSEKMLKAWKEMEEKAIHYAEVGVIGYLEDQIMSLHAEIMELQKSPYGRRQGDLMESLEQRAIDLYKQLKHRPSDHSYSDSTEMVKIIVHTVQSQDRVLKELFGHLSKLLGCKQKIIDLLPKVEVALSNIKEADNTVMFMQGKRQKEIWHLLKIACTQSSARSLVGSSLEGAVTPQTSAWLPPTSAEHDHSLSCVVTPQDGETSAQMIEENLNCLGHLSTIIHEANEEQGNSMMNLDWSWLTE
The note with it: at 0.1 µM.

In experiment [7] the target is T2, Inhibitor of nuclear factor kappa-B kinase subunit alpha (Homo sapiens). To be noted: at 1 µM.
The target in experiment [8] is T3, Inhibitor of nuclear factor kappa-B kinase subunit beta (Homo sapiens) (UniProt O14920).
T3 sequence (whole entry): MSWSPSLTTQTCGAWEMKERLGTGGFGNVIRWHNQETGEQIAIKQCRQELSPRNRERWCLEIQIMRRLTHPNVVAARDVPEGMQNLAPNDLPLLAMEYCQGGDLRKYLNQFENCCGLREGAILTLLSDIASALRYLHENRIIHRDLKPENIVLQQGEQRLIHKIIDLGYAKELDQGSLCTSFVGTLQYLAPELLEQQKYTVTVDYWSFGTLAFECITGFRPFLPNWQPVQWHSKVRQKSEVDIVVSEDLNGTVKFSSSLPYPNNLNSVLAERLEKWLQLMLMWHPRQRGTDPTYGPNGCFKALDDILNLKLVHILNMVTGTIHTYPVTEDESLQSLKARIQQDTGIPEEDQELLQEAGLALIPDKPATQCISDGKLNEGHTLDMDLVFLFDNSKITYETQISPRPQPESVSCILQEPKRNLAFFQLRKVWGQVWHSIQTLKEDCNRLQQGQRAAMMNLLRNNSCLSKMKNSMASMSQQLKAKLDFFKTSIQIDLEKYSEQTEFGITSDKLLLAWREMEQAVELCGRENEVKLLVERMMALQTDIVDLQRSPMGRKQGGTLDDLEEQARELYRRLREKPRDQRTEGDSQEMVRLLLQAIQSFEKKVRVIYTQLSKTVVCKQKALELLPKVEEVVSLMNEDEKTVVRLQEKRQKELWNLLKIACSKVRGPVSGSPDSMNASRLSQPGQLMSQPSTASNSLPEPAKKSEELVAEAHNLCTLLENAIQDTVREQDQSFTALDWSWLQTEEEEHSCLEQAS
To be noted: at 0.1 µM.

Experiment [9] concerns the target T3, Inhibitor of nuclear factor kappa-B kinase subunit beta (Homo sapiens). The note with it: at 1 µM.
In experiment [10] the target is T4, Inhibitor of nuclear factor kappa-B kinase subunit epsilon (Homo sapiens) (UniProt Q14164).
T4 sequence (whole entry): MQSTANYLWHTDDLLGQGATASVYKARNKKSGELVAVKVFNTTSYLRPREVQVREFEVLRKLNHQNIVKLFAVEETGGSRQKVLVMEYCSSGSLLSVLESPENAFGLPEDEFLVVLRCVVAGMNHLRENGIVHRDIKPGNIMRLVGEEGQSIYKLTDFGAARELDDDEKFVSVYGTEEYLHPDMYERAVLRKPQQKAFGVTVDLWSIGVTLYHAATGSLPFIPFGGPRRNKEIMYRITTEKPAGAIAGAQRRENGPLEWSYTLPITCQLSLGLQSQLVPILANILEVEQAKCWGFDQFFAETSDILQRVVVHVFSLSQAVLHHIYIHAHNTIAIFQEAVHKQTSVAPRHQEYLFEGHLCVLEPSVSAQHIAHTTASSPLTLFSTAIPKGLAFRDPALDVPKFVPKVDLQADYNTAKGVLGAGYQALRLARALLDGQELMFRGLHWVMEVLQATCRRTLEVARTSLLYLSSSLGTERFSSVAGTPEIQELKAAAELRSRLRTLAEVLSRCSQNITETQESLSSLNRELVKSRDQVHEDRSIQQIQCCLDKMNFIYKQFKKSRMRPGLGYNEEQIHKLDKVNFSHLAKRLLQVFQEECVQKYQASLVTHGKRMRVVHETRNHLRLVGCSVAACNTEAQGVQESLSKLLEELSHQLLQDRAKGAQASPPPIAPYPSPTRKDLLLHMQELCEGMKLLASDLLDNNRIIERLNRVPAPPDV
To be noted: at 0.1 µM.

For experiment [11], the target named is T4, Inhibitor of nuclear factor kappa-B kinase subunit epsilon (Homo sapiens). The note with it: at 1 µM.
Experiment [12] has as its target T5, Serine/threonine-protein kinase Nek1 (Homo sapiens) (UniProt Q96PY6).
T5 sequence (whole entry): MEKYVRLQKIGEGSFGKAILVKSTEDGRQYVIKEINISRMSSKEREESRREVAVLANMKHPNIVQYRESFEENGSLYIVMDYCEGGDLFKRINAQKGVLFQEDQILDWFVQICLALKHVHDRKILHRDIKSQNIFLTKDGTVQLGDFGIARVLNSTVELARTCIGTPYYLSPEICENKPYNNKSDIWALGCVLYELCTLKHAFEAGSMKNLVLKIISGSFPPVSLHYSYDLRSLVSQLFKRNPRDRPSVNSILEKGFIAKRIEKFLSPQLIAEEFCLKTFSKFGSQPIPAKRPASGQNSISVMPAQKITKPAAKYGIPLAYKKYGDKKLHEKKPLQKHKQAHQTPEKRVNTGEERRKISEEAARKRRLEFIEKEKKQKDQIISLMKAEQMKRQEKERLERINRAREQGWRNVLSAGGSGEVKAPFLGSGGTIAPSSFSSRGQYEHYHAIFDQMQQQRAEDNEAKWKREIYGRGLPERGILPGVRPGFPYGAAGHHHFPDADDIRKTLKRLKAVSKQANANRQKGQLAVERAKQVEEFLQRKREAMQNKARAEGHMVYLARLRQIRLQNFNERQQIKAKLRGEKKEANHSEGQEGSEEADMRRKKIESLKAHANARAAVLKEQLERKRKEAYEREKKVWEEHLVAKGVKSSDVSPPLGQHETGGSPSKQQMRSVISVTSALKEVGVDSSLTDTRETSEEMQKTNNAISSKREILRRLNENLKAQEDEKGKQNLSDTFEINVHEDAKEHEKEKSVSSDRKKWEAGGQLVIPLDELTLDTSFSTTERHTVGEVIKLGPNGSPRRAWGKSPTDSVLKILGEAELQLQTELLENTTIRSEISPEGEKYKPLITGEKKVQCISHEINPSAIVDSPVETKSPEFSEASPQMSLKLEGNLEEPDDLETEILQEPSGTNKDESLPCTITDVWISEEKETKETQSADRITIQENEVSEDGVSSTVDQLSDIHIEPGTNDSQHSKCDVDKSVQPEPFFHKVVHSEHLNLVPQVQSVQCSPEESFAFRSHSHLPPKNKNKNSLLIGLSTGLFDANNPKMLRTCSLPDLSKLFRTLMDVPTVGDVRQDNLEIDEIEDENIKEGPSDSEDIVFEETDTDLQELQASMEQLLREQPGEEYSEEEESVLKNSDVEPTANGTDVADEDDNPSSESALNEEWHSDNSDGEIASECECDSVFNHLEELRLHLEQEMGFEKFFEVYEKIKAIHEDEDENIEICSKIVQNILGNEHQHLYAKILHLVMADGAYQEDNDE
To be noted: at 0.1 µM.

Experiment [13] has as its target T5, Serine/threonine-protein kinase Nek1 (Homo sapiens). The note with it: at 1 µM.
Experiment [14] deals with T6, Serine/threonine-protein kinase Nek2 (Homo sapiens) (UniProt P51955).
T6 sequence (whole entry): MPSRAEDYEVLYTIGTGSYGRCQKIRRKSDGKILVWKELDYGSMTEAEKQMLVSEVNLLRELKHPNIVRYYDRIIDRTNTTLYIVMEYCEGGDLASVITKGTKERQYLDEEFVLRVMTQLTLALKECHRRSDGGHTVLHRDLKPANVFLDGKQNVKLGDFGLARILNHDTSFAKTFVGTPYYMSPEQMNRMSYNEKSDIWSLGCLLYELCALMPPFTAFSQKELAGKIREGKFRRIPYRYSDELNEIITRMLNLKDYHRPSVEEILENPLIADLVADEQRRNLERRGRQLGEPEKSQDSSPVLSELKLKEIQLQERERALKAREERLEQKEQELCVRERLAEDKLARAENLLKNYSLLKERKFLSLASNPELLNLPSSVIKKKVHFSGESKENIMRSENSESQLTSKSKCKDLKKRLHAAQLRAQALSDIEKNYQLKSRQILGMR
The note with it: at 0.1 µM.

Experiment [15] has as its target T6, Serine/threonine-protein kinase Nek2 (Homo sapiens). To be noted: at 1 µM.
Experiment [16] has as its target Serine/threonine-protein kinase Nek6 (Homo sapiens) (UniProt Q9HC98). The note with it: at 0.1 µM.
The target is the same in experiment [17]. To be noted: at 1 µM.
Experiment [18] deals with Serine/threonine-protein kinase Nek7 (Homo sapiens) (UniProt Q8TDX7). The note with it: at 0.1 µM.
Sequence of Serine/threonine-protein kinase Nek7 (Homo sapiens) (Q8TDX7 whole entry, looked up): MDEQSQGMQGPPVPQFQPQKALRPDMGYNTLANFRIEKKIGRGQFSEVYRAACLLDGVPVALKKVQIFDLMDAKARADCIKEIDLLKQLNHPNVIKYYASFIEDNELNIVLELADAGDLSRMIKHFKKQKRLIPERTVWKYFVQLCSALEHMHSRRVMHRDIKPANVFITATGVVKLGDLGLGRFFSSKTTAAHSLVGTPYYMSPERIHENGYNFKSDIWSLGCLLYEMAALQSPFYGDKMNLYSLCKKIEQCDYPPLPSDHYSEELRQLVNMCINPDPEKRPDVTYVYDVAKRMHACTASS
Experiment [19] shares this target. The note with it: at 1 µM.
The target in experiment [20] is T7, Serine/threonine-protein kinase Nek9 (Homo sapiens) (UniProt Q8TD19).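 Also: reported value is the mean percent inhibition of NEK9.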
T7 sequence (whole entry): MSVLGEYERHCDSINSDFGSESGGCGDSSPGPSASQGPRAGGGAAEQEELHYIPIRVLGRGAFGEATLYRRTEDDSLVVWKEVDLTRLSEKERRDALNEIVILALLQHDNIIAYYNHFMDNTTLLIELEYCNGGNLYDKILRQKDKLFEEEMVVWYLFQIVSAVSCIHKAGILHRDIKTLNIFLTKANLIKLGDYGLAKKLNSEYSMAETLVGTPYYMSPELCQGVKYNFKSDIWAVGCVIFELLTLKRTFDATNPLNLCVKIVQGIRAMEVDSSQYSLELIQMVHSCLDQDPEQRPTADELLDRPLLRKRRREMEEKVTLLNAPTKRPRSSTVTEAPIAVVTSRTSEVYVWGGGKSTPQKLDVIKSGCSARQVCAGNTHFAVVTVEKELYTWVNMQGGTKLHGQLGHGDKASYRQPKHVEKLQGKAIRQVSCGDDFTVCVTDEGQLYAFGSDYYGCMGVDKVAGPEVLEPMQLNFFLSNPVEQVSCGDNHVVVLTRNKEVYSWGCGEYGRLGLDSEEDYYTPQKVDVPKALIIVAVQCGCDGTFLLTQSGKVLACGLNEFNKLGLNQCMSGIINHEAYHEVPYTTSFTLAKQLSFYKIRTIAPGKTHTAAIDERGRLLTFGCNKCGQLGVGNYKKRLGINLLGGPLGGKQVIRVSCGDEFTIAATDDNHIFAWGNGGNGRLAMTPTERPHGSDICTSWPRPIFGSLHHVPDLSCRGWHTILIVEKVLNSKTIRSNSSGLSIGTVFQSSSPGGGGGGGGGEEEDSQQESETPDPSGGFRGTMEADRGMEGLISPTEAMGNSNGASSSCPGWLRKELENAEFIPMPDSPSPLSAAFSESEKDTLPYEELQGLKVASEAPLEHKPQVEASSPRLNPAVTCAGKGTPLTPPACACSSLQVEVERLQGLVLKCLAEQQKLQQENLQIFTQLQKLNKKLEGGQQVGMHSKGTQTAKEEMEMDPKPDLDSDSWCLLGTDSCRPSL
To be noted: at 0.1 µM.

SMILES strings stand for the structures.

Sequence of Serine/threonine-protein kinase Nek6 (Homo sapiens) (Q9HC98 whole entry): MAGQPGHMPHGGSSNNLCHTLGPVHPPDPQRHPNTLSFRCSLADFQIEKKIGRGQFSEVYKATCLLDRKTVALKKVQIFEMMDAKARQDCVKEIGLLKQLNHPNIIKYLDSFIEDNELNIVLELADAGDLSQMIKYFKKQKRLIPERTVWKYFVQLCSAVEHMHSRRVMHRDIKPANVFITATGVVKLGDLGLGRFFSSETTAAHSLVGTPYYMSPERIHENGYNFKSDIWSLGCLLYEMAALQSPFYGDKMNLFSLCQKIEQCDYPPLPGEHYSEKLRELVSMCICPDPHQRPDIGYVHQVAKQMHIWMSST
Sequence of Casein kinase II subunit alpha (Homo sapiens) (P68400 whole entry, looked up): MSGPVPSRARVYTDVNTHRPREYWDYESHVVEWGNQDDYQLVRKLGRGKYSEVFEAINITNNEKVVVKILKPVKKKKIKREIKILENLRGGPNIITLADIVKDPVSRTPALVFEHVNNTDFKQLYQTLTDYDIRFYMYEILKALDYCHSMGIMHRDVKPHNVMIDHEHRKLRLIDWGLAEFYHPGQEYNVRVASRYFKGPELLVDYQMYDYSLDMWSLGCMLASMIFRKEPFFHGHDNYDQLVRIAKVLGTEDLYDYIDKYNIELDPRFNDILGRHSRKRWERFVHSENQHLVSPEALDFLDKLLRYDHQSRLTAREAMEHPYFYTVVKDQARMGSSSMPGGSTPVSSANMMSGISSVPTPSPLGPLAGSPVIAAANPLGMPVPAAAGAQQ
Sequence of Sphingosine kinase 1 (Homo sapiens) (Q9NYA1 whole entry): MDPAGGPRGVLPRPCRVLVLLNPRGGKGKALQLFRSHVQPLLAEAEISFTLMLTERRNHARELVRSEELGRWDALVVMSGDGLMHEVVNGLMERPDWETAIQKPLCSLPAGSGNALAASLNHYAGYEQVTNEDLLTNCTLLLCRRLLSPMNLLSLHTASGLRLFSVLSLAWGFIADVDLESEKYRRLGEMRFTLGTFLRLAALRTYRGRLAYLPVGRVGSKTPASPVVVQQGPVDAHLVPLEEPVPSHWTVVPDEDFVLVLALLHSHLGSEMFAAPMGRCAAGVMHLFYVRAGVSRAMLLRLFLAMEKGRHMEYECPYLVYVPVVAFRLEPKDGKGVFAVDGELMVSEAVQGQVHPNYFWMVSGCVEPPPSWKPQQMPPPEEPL

Take `Cc1cc(O)cc(C)c1/C=C/c1cncc(C(=O)OC(C)(C)C)c1`: the inhibition in experiment [1] was -1.82%; in experiment [2] it was 0.51%; in experiment [3], 0%; in [4], 4.48%; in experiment [5], 7.86%; in [6] it was 2.35%. Further, the inhibition in [7] amounted to 1.81%; in [8], 2.36%; in experiment [9], 2.32%; in experiment [10], 4.19%; in experiment [11], 91.7%; in [12], 2.47%. Moreover, the inhibition is 4.15% in [13]; 3.29% in experiment [14]; 2.53% in [15]; 1.87% in experiment [16]; 2.59% in experiment [17]; -2.32% in [18]. The inhibition amounted to 3.53% in experiment [19] and 8.55% in experiment [20].
